Methyltransferases = Primary Screen for Target Class Profiling of Small Molecule Inhibitors of Methyltransferases; purified enzyme, MTase-Glo SAH luminescence; hits give low values; calls only at 40 µM; hit rate 3.9% among 25,000; call rule not given here
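Each enzyme was assayed with SAM and its substrate. SAH formation detected by MTase-Glo luminescence; single-point 40 uM screen[…].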
MTase-Glo counter = detection enzyme interference, methyltransferase counter-screen; hit rate 6% among 180; shares compounds with Methyltransferases; Potency, µM (doses to about 57.3 µM), hits mostly inhibitors; MTase-Glo coupled enzymes, SAH conversion luminescence, no MTase; active means well fitted inhibition curve with a large enough effect
Large screens that a line does not name were inactive (follow-up assays come after a bar, where shown); ! = not active in a repeat. Shown is part of a subset that was picked to be rich in hits.

CCOC(=O)c1ccc(NC(=O)N2Cc3ccccc3-n3cccc3C2c2cccc(Cl)c2)cc1 (stereo not given)	none
COC(=O)c1cccc(NC(=O)N2Cc3ccccc3-n3cccc3C2c2ccccc2Cl)c1 (stereo not given)	none
CCCNC(=O)N1Cc2ccccc2-n2cccc2C1c1ccc(C)cc1 (stereo not given)	none
COc1ccccc1NC(=O)N1Cc2ccccc2-n2cccc2C1c1cccs1 (stereo not given)	none
COc1cccc(NC(=O)N2Cc3ccccc3-n3cccc3C2c2ccc(SC)cc2)c1 (stereo not given)	none
Cc1nnc2n1-c1sc(CCc3ccc(CC(C)C)cc3)cc1C(c1ccccc1Cl)=NC2C (stereo not given)	Methyltransferases active
CC[C@H]1CN2CC[C@H]1C[C@@H]2CNCc1ccc(-c2ccccc2)cc1	Methyltransferases active | MTase-Glo counter inactive
CCC1CN2CCc3cc(OC)c(OC)cc3C2CC1CC1=NCCc2cc(O)c(OC)cc21 (stereo not given)	Methyltransferases active
COC1CCCC(C)OC(=O)Cc2cc(O)cc(O)c2C(=O)C1 (stereo not given)	none
COc1ccccc1-c1cc([C@H]2CN3CC[C@H]2C[C@@H]3CNS(=O)(=O)c2ccccc2)n(C)n1	none
O=C(Nc1ccccc1F)N1Cc2ccccc2-n2cccc2C1c1ccc(F)cc1 (stereo not given)	none
CN(N=O)c1cc(O)ccc1O	Methyltransferases active
O=C(Nc1ccc2c(c1)OCCO2)N1Cc2ccccc2-n2cccc2C1c1ccc(Cl)cc1 (stereo not given)	none
CS(=O)(=O)NC[C@H]1C[C@@H]2CCN1C[C@@H]2CN1CCc2ccccc2C1	none
CC1CCCC(O)CCC/C=C/c2cc(O)cc(O)c2C(=O)O1 (stereo not given)	none
CCOC(=O)c1ccc(NC(=O)N2Cc3ccccc3-n3cccc3C2c2cc(F)cc(F)c2)cc1 (stereo not given)	none
C=C[C@H]1CN2CC[C@H]1C[C@@H]2CNC(=O)Nc1ccc(Br)cc1	Methyltransferases active | MTase-Glo counter inactive
CC1CCCC(=O)CCC/C=C/c2cc(O)cc(O)c2C(=O)O1 (stereo not given)	Methyltransferases active
CCOC(=O)c1cccc(NC(=O)N2Cc3ccccc3-n3cccc3C2CC)c1 (stereo not given)	none
CCOC(=O)c1cccc(NC(=O)N2Cc3ccccc3-n3cccc3C2c2cccc(Cl)c2)c1 (stereo not given)	none
COc1ccc(NC(=O)N2Cc3ccccc3-n3cccc3C2c2ccccc2Cl)c(OC)c1 (stereo not given)	none
COc1ccc(C2c3cccn3-c3ccccc3CN2C(=O)Nc2cccc(SC)c2)cc1OC (stereo not given)	none
COc1ccc(C2c3cccn3-c3ccccc3CN2C(=O)Nc2cccc(Cl)c2)cc1OC (stereo not given)	none
C=C[C@H]1CN2CC[C@H]1C[C@@H]2[C@@H](O)c1ccnc2ccccc12	none
COCCCNC(=O)N1Cc2ccccc2-n2cccc2C1c1ccccc1 (stereo not given)	none
N#C/C(=C/c1ccc(O)c(O)c1)C(N)=S	Methyltransferases active!
COc1ccc(C2c3cccn3-c3ccccc3CN2C(=O)NCc2ccco2)cc1OC (stereo not given)	none
Cn1nc(-c2cccs2)cc1[C@H]1CN2CC[C@H]1C[C@@H]2CNC(=O)C1CCCCC1	none
CCCNC(=O)N1Cc2ccccc2-n2cccc2C1c1ccc(CC)cc1 (stereo not given)	none
COc1ccc(NC(=O)N2Cc3ccccc3-n3cccc3C2c2cc(F)cc(F)c2)cc1 (stereo not given)	none
CC1Oc2cc3c(-c4c(O)cc(O)c5c(O)c6c(cc45)OC(C)C(C)C6=O)c(O)cc(O)c3c(O)c2C(=O)C1C (stereo not given)	Methyltransferases active
COc1cc(OC)c(NC(=O)N2Cc3ccccc3-n3cccc3C2c2cccs2)cc1Cl (stereo not given)	none
COc1ccc(NC(=O)N2Cc3ccccc3-n3cccc3C2c2ccc(SC)cc2)cc1OC (stereo not given)	none
COc1ccc(C2c3cccn3-c3ccccc3CN2C(=O)Nc2ccc(OC)c(OC)c2)cc1 (stereo not given)	none
COc1ccc(C2c3cccn3-c3ccccc3CN2C(=O)Nc2cc(C)ccc2C)cc1OC (stereo not given)	none
COc1cccc(CNC(=O)N2Cc3ccccc3-n3cccc3C2c2ccc(OC)c(OC)c2)c1 (stereo not given)	none
CCCNC(=O)N1Cc2ccccc2-n2cccc2C1c1cccs1 (stereo not given)	none
